The record followed here is PubChem BioAssay (Tox21).

The nature of experiment [1]: qHTS assay to identify small molecule agonists of the estrogen receptor alpha (ER-alpha) signaling pathway in the presence of an antagonist - cell viability counter screen (AID 1259386).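 Further: series mostly up to about 92 µM; cells exposed to compounds for 22 h at 37 °C before the viability read; nearly all actives have a fitted effect of over 30% in size.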 The method in brief: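 ICI-182,780 at 10.0nM final accompanies the compound titration (15 concentrations, 22hr, 37C) on VM7Luc4E2 cells. The CellTiter-Fluor fluorescence readout runs in the same wells as the luciferase assay.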
(Quantitative high-throughput screening tests each substance at several concentrations.)

The target in experiment [2] is Progesterone receptor (Homo sapiens) (UniProt P06401). The experiment is described as follows: qHTS assay to identify small molecule agonists of the progesterone receptor (PR) signaling pathway (AID 1346784; calls by dose curve; further: nearly all actives have a fitted effect of over 30% in size). The method in brief:
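Beta-lactamase reporter read-out: after 16 hr compound treatment at 37C and a further 2 hr at room temperature with LiveBLAzer B/G FRET substrate, fluorescence was measured in PR-UAS-bla HEK 293T cells grown in 2% charcoal-stripped serum.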

The nature of experiment [3]: qHTS assay to identify small molecule antagonists of the progesterone receptor (PR) signaling pathway - cell viability counter screen (AID 1346798). Further: nearly all actives have a fitted effect of over 50% in size. Further: potency means the concentration at half of the fitted maximal effect. The method in brief: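 HEK293T PR-UAS-bla, 2% charcoal-stripped FBS; 4 hr pre-plate; cpd + R5020, 16 h 37C; LiveBLAzer read first; then CellTiter-Glo 30 min RT, luminescence.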
Experiment [4] can be described thus: qHTS assay to identify small molecule agonists of the progesterone receptor (PR) signaling pathway - cell viability counter screen (AID 1346799; calls by dose curve; further: nearly all actives have a fitted effect of over 45% in size; further: potency means the concentration at half of the fitted maximal effect). The method in brief:
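Luminescence from CellTiter-Glo, added after the beta-lactamase FRET read in the same wells, gave cytotoxicity in PR-UAS-bla HEK293T cells treated with compounds for 16 hr at 37C.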

Experiment [5] is described as follows: qHTS assay to identify small molecule antagonists of the TGF-beta/Smad signaling pathway - cell viability counter screen (AID 1346824). Further: nearly all actives have a fitted effect of over 50% in size. Further: potency means the concentration at half of the fitted maximal effect. The method in brief: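 SBE-bla HEK 293T cells, incubated overnight, then compound plus 0.25 ng/mL TGF-beta1 (stock added) for 5 hr at 37 C. Viability was read in the same wells by CellTiter-Glo luminescence after 30 min at room temperature.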

Experiment [6] is described as follows: qHTS assay to identify small molecule agonists of the TGF-beta/Smad signaling pathway - cell viability counter screen (AID 1346829). Further: nearly all actives have a fitted effect of over 45% in size. Further: potency means the concentration at half of the fitted maximal effect. In outline: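 Here the cytotoxicity of library compounds is measured in SBE-bla HEK 293T cells treated for 5 hr, using CellTiter-Glo added to wells already read for the beta-lactamase reporter.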
Experiment [7] concerns the target Thyrotropin-releasing hormone receptor (Homo sapiens) (UniProt P34981). The experiment is described as follows: qHTS assay to identify small molecule antagonists of the thyrotropin-releasing hormone receptor (TRHR) signaling pathway (AID 1346877; active means well fitted inhibition curve with a large enough effect in the repeat runs, not every such curve was filed as active; further: series mostly up to about 51 µM). In outline: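 Screening used HEK293 cells engineered with TRHR, with a brief 5 min room-temperature compound exposure preceding addition of TRH to 1 nM. The read-out was kinetic calcium-dye fluorescence, concentration-response from 15 doses in triplicate.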

Experiment [8] has the same target. The experiment is described as follows: qHTS assay to identify small molecule agonists of the thyrotropin-releasing hormone receptor (TRHR) signaling pathway (AID 1346891; calls by dose curve; further: series mostly up to about 58 µM). In outline: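 Intracellular calcium rise, read as fluorescence every second for 3 min, served as the agonist signal in dye-loaded HEK293 cells expressing TRHR; each compound ran at 15 concentrations in triplicate.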

Experiment [9] in a line: Human pregnane X receptor (PXR) small molecule agonists, qHTS cell viability counter screen (AID 1346977). Further: nearly all actives have a fitted effect of over 50% in size. Further: potency means the concentration at half of the fitted maximal effect. In outline:
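PXR-Luc HepG2, 2,000 cells/well, 5% charcoal-stripped FBS; 5hr settle; cpd 24hr, 37C/5% CO2; CellTiter-Fluor at 23hr, read 1hr later (fluorescence).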

Experiment [10] in a line: Caspase-3/7 induction in HepG2 cells by small molecules, qHTS assay (AID 1346978). Further: nearly all actives have a fitted effect of over 15% in size. Further: potency means the concentration at half of the fitted maximal effect. In outline: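 Wild-type HepG2 cells, 2,000/well, settled 5 hr at 37 C and 5% CO2, then compound-treated for 17 hr; caspase-3/7 activity read by luminescent Caspase-Glo 3/7 after 30 min at room temperature.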
Experiment [11] is described as follows: Caspase-3/7 induction in CHO-K1 cells by small molecules, qHTS cell viability counter screen (AID 1346979). Further: nearly all actives have a fitted effect of over 35% in size. Further: potency means the concentration at half of the fitted maximal effect. The method in brief: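 Cells (CHO-K1, wild type) are plated at 1,500 per well and incubated 5hr. Test compounds in DMSO are then pinned in, followed by 16hr at 37C and 5% CO2. Viability is read by CellTiter-Fluor fluorescence after 1hr.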
Experiment [12] can be described thus: Caspase-3/7 induction in CHO-K1 cells by small molecules, qHTS assay (AID 1346980). Further: nearly all actives have a fitted effect of over 15% in size. Further: potency means the concentration at half of the fitted maximal effect. The method in brief:
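Wild-type CHO-K1 cells exposed to compounds for 17hr at 37 C, 5% CO2. Caspase-3/7 activity then measured by Caspase-Glo 3/7 luminescence after 30min at room temperature.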

The nature of experiment [13]: Caspase-3/7 induction in HepG2 cells by small molecules, qHTS cell viability counter screen (AID 1346981). Further: nearly all actives have a fitted effect of over 30% in size. Further: potency means the concentration at half of the fitted maximal effect. In outline:
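Multiplexed with the caspase-3/7 assay: HepG2 cells, 16 hr compound treatment, CellTiter-Fluor viability detection by fluorescence.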

The target of experiment [14] is Nuclear receptor subfamily 1 group I member 2 (Homo sapiens) (UniProt O75469). As to the kind of experiment: Human pregnane X receptor (PXR) small molecule agonists, qHTS assay (AID 1346982). Further: nearly all actives have a fitted effect of over 35% in size. Further: potency means the concentration at half of the fitted maximal effect. The method in brief:
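We seeded PXR-Luc HepG2 cells in assay medium containing 5% charcoal-stripped FBS, added compounds 5 hr later, incubated 24 hr, and read luminescence with ONE-Glo reagent.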

The target in experiment [15] is Acetylcholinesterase (Homo sapiens) (UniProt P22303). As to the kind of experiment: Acetylcholinesterase (AChE) small molecule antagonists: colormetric cell-based qHTS assay (AID 1347395; calls by dose curve; further: nearly all actives have a fitted effect of over 30% in size; further: potency means the concentration at half of the fitted maximal effect). In outline:
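Colorimetric read-out: DTNB detects thiocholine released when cellular AChE in SH-SY5Y cells hydrolyses acetylthiocholine. Cells attached overnight, received compound for 30 min at 37 C, then substrate mix for 90 min at 37 C.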

Experiment [16] is described as follows: qHTS assay to identify small molecule agonists of the TGF-beta/Smad signaling pathway (AID 1346859; active means well fitted activation curve with a large enough effect in the signal ratio in the repeat runs, not every such curve was filed as active; the % refers to the signal ratio; further: series mostly up to about 77 µM). The method in brief:
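SBE-bla HEK 293T, 4,000 cells/well, plated o/n; cpd in DMSO, 5 hr, 37 C/5% CO2; B/G FRET substrate 2 hr RT; ex 405, em 460/530 nm.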

For experiment [17], the target named is Nuclear receptor subfamily 1 group I member 2 (Rattus norvegicus) (UniProt Q9R1A7). As to the kind of experiment: Rat pregnane X receptor (rPXR) activation by small molecules, qHTS assay (AID 1346983). Further: nearly all actives have a fitted effect of over 20% in size. To be noted: rPXR luciferase reporter cells, One-Glo luminescence, 24 h; stronger effect = higher value. In outline: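 Cell-based rPXR activation assay: rPXR cells, 2,000 per well, rested 5hr at 37 C, then exposed to compounds in DMSO for 24 hr at 37 C. Luciferase activity read by One-Glo luminescence after 30 min at room temperature.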
Sequence of Nuclear receptor subfamily 1 group I member 2 (Rattus norvegicus) (Q9R1A7 whole entry, looked up): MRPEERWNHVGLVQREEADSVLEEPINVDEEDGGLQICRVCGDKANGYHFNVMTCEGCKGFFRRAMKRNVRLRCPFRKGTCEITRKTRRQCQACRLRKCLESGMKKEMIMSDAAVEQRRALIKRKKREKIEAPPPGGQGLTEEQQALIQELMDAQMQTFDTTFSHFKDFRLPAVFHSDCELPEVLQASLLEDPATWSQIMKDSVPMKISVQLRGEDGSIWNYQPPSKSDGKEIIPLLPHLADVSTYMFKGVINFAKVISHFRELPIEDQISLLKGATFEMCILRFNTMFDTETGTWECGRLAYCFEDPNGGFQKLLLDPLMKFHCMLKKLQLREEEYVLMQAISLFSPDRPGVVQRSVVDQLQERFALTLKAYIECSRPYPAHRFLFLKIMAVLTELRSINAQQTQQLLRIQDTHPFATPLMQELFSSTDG

SMILES strings stand for the structures. Where “and” joins values, the source holds several entries; their conditions need not be identical. Identical values can stand only once. Results filed as inconclusive are left out. Where a structure was tested more than once in an assay, its records may differ in their call. Calls of active or inactive are those of the source. Unless noted, the call rests on the fitted dose curve; in most records, active means well fitted curve in the direction sought with a large enough effect in the repeat runs; inconclusive means weak or mixed curves; inactive means no such curve, though single readings can be large; an effect the other way counts as inactive or inconclusive.
On the % scale 0 is the no-effect control and ±100 the full control effect.

Sequence of Nuclear receptor subfamily 1 group I member 2 (Homo sapiens) (O75469 whole entry, looked up): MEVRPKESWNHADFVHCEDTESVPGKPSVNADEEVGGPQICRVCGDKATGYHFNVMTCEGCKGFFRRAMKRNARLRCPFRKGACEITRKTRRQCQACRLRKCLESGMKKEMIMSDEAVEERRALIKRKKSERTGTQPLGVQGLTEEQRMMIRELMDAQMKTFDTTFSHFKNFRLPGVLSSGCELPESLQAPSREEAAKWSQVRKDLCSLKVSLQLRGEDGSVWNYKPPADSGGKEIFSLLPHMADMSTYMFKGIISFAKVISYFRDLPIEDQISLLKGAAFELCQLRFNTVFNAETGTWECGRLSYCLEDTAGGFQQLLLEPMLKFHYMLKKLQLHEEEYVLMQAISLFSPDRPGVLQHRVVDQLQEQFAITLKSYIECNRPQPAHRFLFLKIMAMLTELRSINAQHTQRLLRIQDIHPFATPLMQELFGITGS
Sequence of Progesterone receptor (Homo sapiens) (P06401 whole entry, looked up): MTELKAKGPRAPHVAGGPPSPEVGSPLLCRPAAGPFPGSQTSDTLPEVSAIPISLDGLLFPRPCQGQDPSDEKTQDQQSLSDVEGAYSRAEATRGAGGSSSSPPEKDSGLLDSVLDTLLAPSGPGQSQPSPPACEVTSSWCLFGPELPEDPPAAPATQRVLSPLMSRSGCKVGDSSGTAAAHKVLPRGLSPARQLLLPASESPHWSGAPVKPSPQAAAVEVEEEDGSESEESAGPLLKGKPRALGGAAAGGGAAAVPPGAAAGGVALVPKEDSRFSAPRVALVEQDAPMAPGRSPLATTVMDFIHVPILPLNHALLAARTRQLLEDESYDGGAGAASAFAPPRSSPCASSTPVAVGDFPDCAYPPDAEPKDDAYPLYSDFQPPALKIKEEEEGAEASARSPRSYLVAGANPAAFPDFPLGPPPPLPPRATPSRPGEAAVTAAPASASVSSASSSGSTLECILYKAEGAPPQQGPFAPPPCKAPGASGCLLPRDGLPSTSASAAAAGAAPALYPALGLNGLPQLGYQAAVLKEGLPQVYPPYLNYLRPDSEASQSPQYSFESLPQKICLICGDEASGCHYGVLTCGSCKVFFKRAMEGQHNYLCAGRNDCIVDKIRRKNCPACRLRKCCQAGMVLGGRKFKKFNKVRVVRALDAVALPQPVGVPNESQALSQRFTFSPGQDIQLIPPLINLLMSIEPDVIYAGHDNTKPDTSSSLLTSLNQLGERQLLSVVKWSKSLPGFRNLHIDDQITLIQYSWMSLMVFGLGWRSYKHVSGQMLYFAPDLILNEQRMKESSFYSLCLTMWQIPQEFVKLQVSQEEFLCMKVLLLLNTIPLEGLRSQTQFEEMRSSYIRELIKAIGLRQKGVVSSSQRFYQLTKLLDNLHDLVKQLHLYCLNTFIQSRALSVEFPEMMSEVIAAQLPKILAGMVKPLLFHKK
Sequence of Thyrotropin-releasing hormone receptor (Homo sapiens) (P34981 whole entry, looked up): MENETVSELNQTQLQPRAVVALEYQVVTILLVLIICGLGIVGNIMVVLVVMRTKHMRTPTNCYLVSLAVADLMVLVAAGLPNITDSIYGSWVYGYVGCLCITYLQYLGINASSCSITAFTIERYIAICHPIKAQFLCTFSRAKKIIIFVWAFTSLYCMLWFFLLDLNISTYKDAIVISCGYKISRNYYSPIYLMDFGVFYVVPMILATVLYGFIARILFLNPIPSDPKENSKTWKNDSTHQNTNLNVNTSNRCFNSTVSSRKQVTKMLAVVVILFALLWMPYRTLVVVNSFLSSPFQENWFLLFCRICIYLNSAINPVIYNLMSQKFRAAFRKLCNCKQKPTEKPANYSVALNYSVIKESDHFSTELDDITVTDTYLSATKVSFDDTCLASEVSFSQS
Sequence of Acetylcholinesterase (Homo sapiens) (P22303 whole entry, looked up): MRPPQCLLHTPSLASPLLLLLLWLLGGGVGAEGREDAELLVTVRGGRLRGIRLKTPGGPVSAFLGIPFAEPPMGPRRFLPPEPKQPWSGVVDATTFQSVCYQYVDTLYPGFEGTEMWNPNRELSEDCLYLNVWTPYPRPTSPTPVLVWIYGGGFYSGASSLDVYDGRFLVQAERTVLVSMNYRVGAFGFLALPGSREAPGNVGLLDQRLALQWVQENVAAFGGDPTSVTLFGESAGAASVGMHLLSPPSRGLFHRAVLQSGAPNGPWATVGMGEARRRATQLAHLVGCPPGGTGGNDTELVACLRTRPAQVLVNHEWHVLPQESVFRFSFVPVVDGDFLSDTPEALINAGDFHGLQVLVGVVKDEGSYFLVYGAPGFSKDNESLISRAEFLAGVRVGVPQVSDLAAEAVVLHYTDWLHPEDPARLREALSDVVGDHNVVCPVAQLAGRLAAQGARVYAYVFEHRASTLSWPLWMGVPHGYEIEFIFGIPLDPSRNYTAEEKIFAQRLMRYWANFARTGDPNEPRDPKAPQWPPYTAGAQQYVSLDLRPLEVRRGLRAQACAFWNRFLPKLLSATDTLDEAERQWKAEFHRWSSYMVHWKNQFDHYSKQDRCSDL

As to `Nc1ccccc1C(=O)OCCc1ccccc1`, the Potency entry in [1], in [2], in experiment [3], in [4], in [5] and in experiment [6] was “inactive” each time. The Potency result in experiment [7], in experiment [9], in [10], in experiment [11], in [12] and in experiment [13] was “inactive” throughout. In [15], the Potency entry is “inactive”. For the same compound, in experiment [8], the compound was classed as inactive. Besides, the Potency in experiment [14] was 48.8 µM (active) and 30.6 µM (active).
With `CC(=O)OC(c1ccccc1)C(Cl)(Cl)Cl` (stereo not drawn), the Potency entry in experiment [1], in experiment [2], in experiment [3], in experiment [4], in experiment [5] and in experiment [6] was “inactive” throughout. Besides, the Potency entry in [9], in [10], in [11], in experiment [12], in experiment [13] and in experiment [14] was “inactive” throughout. Further, the Potency entry in [15] was “inactive”. Moreover, the call in experiment [16] was inactive.
As to `CCCCCCCCCCCC[N+](C)(C)CCOc1ccccc1`, the Potency result in experiment [1], in [2], in experiment [7], in experiment [12] and in experiment [15] was “inactive” each time. The Potency is 54.5 µM (active) and 13.3 µM (active) in experiment [3]; 24.3 µM (active) and 23.7 µM (active) in experiment [4]; 43.7 µM (active) in [5]; 55 µM (active) and 26.8 µM (active) in [6]; 61.1 µM (active) in experiment [9]; 43.3 µM (active) in [11]. The Potency in experiment [13] was 61.1 µM (active). In addition, the call in experiment [8] was inactive. Also, the max activation in [17] is -6.32% (inactive).
Regarding `CCCN(CCC)c1c([N+](=O)[O-])cc(C(C)C)cc1[N+](=O)[O-]`, the Potency entry in experiment [1], in experiment [2], in [3], in [4], in experiment [5] and in experiment [6] was “inactive” in each case. Also, the Potency result in [7], in experiment [9], in [10], in experiment [11], in [12] and in [13] was “inactive” each time. The Potency entry in [15] is “inactive”. For the same compound, the compound was classed as inactive in [8]. In addition, the Potency in [14] was 23.8 µM (active).
Consider `O=S(=O)(c1ccccc1)c1ccccc1`, for which the Potency result in [1], in [2], in [4], in experiment [5], in experiment [6] and in experiment [7] was “inactive” each time. The Potency entry in [9], in [10], in experiment [11], in experiment [12], in experiment [13] and in experiment [14] was “inactive” throughout. In [15], the Potency entry was “inactive”. Also, the compound was classed as inactive in experiment [16] and in experiment [8].
On to `CC(C)(C)CC(C)(C)c1ccc(O)cc1`, for which the Potency result in [1], in [2] and in experiment [7] was “inactive” each time. The Potency was 54.5 µM (active) in experiment [3]; 48.6 µM (active) in experiment [4]; 43.6 µM (active) and inactive in [6]; 54.5 µM (active) in experiment [9]; 51.4 µM (active) in [10]; 50 µM (active) in [11]. For the same compound, the Potency in experiment [12] is 51.4 µM (active); in experiment [13] it was 61.1 µM (active); in [14], 19.3 µM (active) and inactive; in experiment [15] it was 39.9 µM (active) and inactive. Further, the outcome in experiment [16] and in [8] was inactive.
Regarding `CCCSP(=S)(OCC)Oc1ccc(SC)cc1` (stereo not drawn), the Potency result in experiment [1], in [2], in experiment [3], in experiment [4], in [5] and in experiment [6] was “inactive” throughout. Also, the Potency result in experiment [9], in experiment [10], in experiment [11], in experiment [12], in experiment [13] and in [15] was “inactive” throughout. Besides, the compound was classed as inactive in experiment [16]. Further, the Potency in experiment [14] is 17.2 µM (active).
Regarding `Nc1ccccc1C(=O)OCC(O)CO` (stereo not drawn), the Potency entry in [1], in experiment [2], in [3], in experiment [4], in [5] and in experiment [6] was “inactive” throughout. The Potency result in experiment [7], in experiment [9], in experiment [10], in [11], in experiment [12] and in experiment [13] was “inactive” in each case. For the same compound, the Potency result in [14] and in [15] was “inactive” throughout. In addition, the outcome in experiment [16] and in [8] was inactive.
